From PubChem BioAssay (NCATS)
Results filed as inconclusive are left out. Activity calls are given as the source filed them. Unless noted, calls come from the whole dose curve; as a rule, active = well fitted curve in the direction sought with a large enough effect; inconclusive = small, poorly fitted or top-dose-only effect, or another doubt; inactive = no such curve, though single readings can be large; an effect the other way counts as inactive or inconclusive.

Tests used:
[1] = qHTS Assay for Identification of Small Molecule Inducers of Hypoxia Response (AID 2120; active = well fitted curve in the direction sought with a large enough effect in the signal ratio, with a control signal flat, not every such curve was filed as active; the % refers to the signal ratio)
In short: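 HRE-bla ME-180, 2500 cells/well, 0.5% dialyzed FBS medium; cpd titration, 17 h 37 degrees C; CCF4 2.5 h RT; Ex 405, Em 460/530 ratio -> %Activity, AC50.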

[2] = Validation screen for inhibitors of Lassa infection (AID 463096; calls by dose curve)
[3] = target: DNA repair nuclease/redox regulator APEX1 (Homo sapiens) (UniProt P27695); test: qHTS Validation Assay for Inhibitors of the Human Apurinic/apyrimidinic Endonuclease 1 (APE1) (AID 1705; note: potency is the fitted concentration of half-maximal effect)
In short: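 Substrate: 50 nM final fluorophore/quencher THF-abasic duplex. Enzyme preincubated with compounds 15 min, RT. Progress derived from fluorescence difference, third minus first kinetic read.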

[4] = target: Endonuclease 4 (Escherichia coli (strain K12)) (UniProt P0A6C1); test: Counterscreen for APE1 Inhibitors: qHTS Validation Assay for Inhibitors of Endonuclease IV (AID 1708)
In short: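 Read-out: fluorescence rise (ex 525/em 598 nm) from incision of a TAMRA/BHQ-2 double-stranded THF abasic-site substrate (50 nM), measured kinetically; third-minus-first read difference gave reaction progress. Enzyme 2 nM.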

[5] = qHTS for differential inhibitors of proliferation of Plasmodium falciparum line 7G8 (AID 1815);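 note: parasite growth measured after three days of incubation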; note: potency is the fitted concentration of half-maximal effect
[6] = qHTS for differential inhibitors of proliferation of Plasmodium falciparum line GB4 (AID 1816); details: Potency: Plasmodium falciparum GB4 proliferation inhibition;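 note: parasite growth measured after 72 h incubation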; note: potency is the fitted concentration of half-maximal effect
[7] = qHTS for differential inhibitors of proliferation of Plasmodium falciparum line 3D7 (AID 1876); note: potency is the fitted concentration of half-maximal effect
[8] = qHTS for differential inhibitors of proliferation of Plasmodium falciparum line D10 (AID 1877);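 note: parasites grown with compound for 72 h before DNA staining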; note: potency is the fitted concentration of half-maximal effect
[9] = qHTS for differential inhibitors of proliferation of Plasmodium falciparum line Dd2 (AID 1882); details: Potency: Plasmodium falciparum Dd2 proliferation inhibition; note: nearly all actives have a fitted effect of over 65% in size; note: potency is the fitted concentration of half-maximal effect
In short: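 RBC culture, 0.3% parasitemia / 2.5% Hct final; cpd added by pin tool in DMSO; 72 h, 37 C, 5% CO2; lysis buffer + SYBR Green I, o/n RT dark; FI 485/535; norm. to artemisinin 0.29 uM and DMSO.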

[10] = qHTS for differential inhibitors of proliferation of Plasmodium falciparum line W2 (AID 1883); details: Potency: Plasmodium falciparum W2 proliferation inhibition;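 note: parasites grown with compound for 72 h before lysis and staining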; note: potency is the fitted concentration of half-maximal effect
[11] = qHTS for differential inhibitors of proliferation of Plasmodium falciparum line HB3 (AID 1886); details: Potency: Plasmodium falciparum HB3 proliferation inhibition;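 note: parasites grown with compound for 72 h before SYBR Green readout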; note: potency is the fitted concentration of half-maximal effect
[12] = qHTS Assay for Modulators of Human Peripheral Myelin Protein 22 (PMP22) Expression/Activity (AID 1967; active = well fitted curve in the direction sought with a large enough effect in the signal ratio; the % refers to the signal ratio)
In short: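 Engineered MSC80 cells, Pmp22-promoter green and EF-alpha red luciferase reporters; 24h compound treatment at 37 °C. Concentration-response fits on green, red and ratio signals, each overlap-corrected, with %Activity normalized to untreated wells.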

[13] = target: Ferritin light chain (Equus caballus) (UniProt P02791); test: qHTS Validation Assay for Identification of Novel General Anesthetics (AID 2323)
In short: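 Normalized fluorescence response, scaled between free 1-AMA and 1-AMA/apoferritin complex, fitted to a four-parameter Hill equation for concentration-effect values. Binding mix: 10 uM horse-spleen apoferritin, 50% saturated 1-AMA in PBS; read 380/535 nm after 10 min.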

[14] = target: ATP-dependent DNA helicase Q1 (Homo sapiens) (UniProt P46063); test: qHTS Validation Assay for Inhibitors of RecQ-Like Dna Helicase 1 (RECQ1) (AID 2353); note: potency is the fitted concentration of half-maximal effect
In short: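 RECQ1T1 50 nM; forked duplex (20 bp + 30-nt ss tails) 200 nM, ATP 2 mM final; pH 8.0, 2 mM MgCl2, 2.5 ug/ml poly(dI-dC); 15 min compound preincubation; discontinuous kinetic read over 2 h at RT.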

[15] = Cytometric Cell-Based qHTS for Inhibitors of the mTORC1 Signaling Pathway in MEF (Tsc2-/-, p53-/-) Cells (AID 2660);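 note: Tsc2 and p53 null MEFs carrying empty vector with compound for 24 h; percent of cells above a phospho-rpS6 to PI ratio cutoff in each well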
In short: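 Percent of cells positive for normalized phospho-S6 staining is reported, with the cutoff set from rapamycin (7.5 nM) versus DMSO wells. Tsc2-/-, p53-/- MEFs received compound for 24 hrs.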

[16] = High Content Imaging Cell-Based qHTS for Inhibitors of the mTORC1 Signaling Pathway in MEF (Tsc2-/-, p53-/-) Cells (AID 2666); details: at 38.3 µM (top of the series);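 note: percent of cells scored positive for phospho-rpS6 Ser235/236 immunostaining by imaging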
In short: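 MEF Tsc2-/- p53-/- (empty vector), DMEM/10% FBS; cpd 24 h 37 °C; PFA fix, Alexa-488 p-rpS6 S235/236 Ab, Hoechst; imaged; rapamycin-defined inhibition; % positive cells/well.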

[17] = Validation screen for small molecules that induce DNA re-replication in MCF 10A normal breast cells (AID 463097); note: nearly all actives have a fitted effect of over 60% in size
In short: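 Following 48 hr compound incubation (37 C, 5% CO2), MCF 10A cells receive Hoechst for 40 min at 37 C. Nuclei are then scanned (excitation 405 nm, emission 500-530 nm) for total fluorescence intensity.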

[18] = target: Ubiquitin carboxyl-terminal hydrolase 2 (Homo sapiens) (UniProt O75604); test: qHTS Validation Assay for Inhibitors of Ubiquitin-specific Protease USP2a Using CHOP2 as the Reporter (AID 463106)
In short: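 Fluorescence read-out at Ex 485nm/Em 531nm after 60min RT, following addition of 25nM Ub-CHOP2 plus 25nM reporter substrate to USP2 core (10nM) pretreated 30min with compound. Data normalized to NEM full inhibition; concentration-response curves fitted.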

[19] = target: DNA polymerase III PolC-type (Bacillus subtilis (strain 168)) (UniProt P13267); test: qHTS Validation Assay for the Inhibitors of DNA Replication in Gram-Positive Bacteria (AID 485295);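 note: reconstituted holoenzyme with PolC plus beta clamp SSB and primase; PicoGreen fluorescence of double-stranded DNA made on primed circular M13 template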
In short: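 Inhibition of DNA synthesis by the reconstituted PolC holoenzyme, monitored through PicoGreen staining of dsDNA formed from ssM13Gori, dNTPs and NTPs, with compound preincubation and room-temperature reaction.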

[20] = target: RecQ-like DNA helicase BLM (Homo sapiens) (UniProt P54132); test: qHTS Validation Assay for Inhibitors of Bloom's syndrome helicase (BLM) (AID 2364)
In short: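 50 nM BLM preincubated 15 min at room temperature with compound in pH 8.0 Tris buffer containing 2.5 ug/ml poly(dI-dC); started with 200 nM TAMRA/BHQ-2 forked duplex and 2 mM ATP (final). Unwinding read as TAMRA fluorescence increase, two reads 2 h apart.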

Measured: Potency

Chain of ATP-dependent DNA helicase Q1 (Homo sapiens) (P46063 whole entry, looked up): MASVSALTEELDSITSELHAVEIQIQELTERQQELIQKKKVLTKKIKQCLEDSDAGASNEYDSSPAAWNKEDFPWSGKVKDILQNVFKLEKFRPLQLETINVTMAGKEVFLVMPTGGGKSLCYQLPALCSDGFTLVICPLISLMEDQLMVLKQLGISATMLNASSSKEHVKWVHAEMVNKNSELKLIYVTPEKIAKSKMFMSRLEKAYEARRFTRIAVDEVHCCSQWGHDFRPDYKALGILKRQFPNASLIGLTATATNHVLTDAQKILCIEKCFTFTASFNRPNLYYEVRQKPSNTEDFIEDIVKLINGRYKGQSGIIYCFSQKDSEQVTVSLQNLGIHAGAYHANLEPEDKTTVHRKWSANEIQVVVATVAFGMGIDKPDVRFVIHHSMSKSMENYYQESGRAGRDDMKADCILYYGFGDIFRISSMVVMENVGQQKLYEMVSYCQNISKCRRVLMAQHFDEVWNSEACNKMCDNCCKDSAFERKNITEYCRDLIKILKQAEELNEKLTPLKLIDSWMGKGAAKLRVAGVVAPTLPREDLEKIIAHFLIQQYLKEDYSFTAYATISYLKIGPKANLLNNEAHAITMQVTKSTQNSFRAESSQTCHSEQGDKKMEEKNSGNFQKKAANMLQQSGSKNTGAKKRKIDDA
Chain of Ubiquitin carboxyl-terminal hydrolase 2 (Homo sapiens) (O75604 whole entry, looked up): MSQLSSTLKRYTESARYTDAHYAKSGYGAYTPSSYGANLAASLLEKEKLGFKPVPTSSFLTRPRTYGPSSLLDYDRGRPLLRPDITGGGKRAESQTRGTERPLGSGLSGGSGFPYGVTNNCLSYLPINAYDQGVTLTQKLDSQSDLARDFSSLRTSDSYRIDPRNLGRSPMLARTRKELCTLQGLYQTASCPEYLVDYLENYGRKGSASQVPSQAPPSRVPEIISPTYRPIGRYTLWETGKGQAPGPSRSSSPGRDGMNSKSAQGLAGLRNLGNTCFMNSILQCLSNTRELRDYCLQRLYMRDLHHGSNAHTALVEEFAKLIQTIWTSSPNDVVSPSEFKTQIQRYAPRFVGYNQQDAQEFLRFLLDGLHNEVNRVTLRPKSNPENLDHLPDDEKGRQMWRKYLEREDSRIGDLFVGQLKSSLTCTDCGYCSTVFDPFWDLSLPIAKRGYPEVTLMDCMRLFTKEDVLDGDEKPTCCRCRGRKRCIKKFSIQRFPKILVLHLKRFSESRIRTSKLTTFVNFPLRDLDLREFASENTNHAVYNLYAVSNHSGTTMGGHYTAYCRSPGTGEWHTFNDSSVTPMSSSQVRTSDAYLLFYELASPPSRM
Chain of RecQ-like DNA helicase BLM (Homo sapiens) (P54132 whole entry, looked up): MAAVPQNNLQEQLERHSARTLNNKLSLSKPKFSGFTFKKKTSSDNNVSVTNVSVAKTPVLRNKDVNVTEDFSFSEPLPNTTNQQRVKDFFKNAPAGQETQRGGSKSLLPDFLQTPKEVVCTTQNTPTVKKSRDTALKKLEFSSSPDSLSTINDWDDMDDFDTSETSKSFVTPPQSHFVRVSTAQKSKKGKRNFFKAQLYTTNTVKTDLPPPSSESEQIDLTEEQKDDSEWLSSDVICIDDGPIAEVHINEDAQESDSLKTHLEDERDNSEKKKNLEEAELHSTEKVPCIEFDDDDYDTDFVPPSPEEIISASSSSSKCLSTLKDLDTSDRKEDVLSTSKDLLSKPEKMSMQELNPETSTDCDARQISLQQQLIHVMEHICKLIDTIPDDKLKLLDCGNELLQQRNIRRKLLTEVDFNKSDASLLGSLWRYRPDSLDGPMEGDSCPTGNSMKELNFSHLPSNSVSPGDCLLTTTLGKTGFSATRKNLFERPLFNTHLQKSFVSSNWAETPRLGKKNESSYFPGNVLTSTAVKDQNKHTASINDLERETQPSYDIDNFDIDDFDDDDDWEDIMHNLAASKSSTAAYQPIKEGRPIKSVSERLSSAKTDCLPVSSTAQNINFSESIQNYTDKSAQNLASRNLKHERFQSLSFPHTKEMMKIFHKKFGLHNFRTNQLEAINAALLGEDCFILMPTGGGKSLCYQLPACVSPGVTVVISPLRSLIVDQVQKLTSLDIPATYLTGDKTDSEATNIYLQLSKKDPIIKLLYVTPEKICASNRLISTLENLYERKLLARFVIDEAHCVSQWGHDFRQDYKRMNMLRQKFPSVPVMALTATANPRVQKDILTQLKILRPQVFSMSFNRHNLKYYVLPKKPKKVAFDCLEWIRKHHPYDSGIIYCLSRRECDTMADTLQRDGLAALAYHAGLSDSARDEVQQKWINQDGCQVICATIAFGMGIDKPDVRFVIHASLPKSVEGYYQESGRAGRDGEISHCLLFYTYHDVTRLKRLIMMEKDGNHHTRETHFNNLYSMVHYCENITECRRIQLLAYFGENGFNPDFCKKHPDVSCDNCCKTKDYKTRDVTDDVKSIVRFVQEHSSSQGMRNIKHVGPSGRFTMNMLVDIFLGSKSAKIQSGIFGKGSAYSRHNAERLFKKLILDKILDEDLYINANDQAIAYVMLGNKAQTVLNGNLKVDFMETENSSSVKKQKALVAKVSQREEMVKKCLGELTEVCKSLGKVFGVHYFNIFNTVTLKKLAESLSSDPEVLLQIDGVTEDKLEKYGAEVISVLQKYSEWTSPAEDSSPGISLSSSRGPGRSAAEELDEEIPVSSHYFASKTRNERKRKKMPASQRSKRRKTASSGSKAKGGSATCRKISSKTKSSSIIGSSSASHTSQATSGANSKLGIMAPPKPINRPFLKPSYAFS
Chain of DNA repair nuclease/redox regulator APEX1 (Homo sapiens) (P27695 whole entry, looked up): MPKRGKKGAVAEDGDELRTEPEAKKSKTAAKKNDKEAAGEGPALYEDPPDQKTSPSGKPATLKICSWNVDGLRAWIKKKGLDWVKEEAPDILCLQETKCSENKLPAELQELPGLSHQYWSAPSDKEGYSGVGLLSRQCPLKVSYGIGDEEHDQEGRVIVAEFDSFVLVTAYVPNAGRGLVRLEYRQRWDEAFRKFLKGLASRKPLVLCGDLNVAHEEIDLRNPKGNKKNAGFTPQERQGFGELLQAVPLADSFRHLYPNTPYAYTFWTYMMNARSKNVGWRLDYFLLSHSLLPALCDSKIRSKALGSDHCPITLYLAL
Chain of Ferritin light chain (Equus caballus) (P02791 2-175 limits assumed): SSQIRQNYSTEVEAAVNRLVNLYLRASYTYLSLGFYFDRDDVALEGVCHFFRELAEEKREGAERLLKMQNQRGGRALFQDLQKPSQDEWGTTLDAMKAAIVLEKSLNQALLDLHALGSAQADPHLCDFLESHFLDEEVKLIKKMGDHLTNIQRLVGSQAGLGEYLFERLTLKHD
Chain of DNA polymerase III PolC-type (Bacillus subtilis (strain 168)) (P13267 whole entry, looked up): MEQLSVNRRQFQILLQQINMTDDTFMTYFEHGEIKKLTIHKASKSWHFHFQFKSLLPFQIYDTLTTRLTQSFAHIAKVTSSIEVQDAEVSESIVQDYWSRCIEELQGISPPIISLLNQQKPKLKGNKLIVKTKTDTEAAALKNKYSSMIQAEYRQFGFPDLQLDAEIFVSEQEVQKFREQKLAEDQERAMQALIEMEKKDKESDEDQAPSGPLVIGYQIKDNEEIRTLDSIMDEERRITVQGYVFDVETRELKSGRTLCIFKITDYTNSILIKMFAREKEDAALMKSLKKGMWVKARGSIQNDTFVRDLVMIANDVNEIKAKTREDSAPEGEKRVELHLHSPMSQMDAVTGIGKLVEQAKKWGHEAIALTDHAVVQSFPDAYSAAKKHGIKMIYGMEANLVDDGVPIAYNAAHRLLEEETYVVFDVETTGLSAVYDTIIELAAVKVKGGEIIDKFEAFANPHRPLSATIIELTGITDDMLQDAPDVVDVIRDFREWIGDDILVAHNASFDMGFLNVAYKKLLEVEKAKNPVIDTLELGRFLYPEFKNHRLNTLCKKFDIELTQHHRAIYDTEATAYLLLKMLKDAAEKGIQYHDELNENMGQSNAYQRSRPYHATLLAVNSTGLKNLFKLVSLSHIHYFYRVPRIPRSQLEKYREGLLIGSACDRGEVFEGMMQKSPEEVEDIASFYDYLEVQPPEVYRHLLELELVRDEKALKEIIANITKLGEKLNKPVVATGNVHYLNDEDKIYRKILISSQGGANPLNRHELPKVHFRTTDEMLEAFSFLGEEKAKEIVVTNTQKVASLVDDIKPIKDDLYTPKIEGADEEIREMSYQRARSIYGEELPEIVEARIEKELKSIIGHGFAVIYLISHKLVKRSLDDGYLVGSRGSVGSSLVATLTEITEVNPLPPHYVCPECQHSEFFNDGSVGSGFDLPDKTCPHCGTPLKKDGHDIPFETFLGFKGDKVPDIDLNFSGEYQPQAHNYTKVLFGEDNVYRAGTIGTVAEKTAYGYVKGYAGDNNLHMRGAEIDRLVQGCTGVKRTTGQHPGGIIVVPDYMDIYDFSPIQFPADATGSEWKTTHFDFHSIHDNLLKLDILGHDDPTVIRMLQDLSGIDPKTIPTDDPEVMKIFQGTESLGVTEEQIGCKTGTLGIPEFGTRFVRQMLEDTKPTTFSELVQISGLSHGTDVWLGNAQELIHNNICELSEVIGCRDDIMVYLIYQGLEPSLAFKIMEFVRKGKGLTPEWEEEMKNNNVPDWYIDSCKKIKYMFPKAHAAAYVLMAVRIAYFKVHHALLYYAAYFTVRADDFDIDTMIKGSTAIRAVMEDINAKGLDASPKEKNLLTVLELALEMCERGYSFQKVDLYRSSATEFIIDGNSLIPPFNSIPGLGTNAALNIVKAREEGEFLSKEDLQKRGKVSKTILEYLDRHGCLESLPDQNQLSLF

COC(=O)C(c1ccccc1)C1CCCCN1 (configuration not stated)
inactive: [1]

C[C@]12CCC(=O)C=C1CC[C@@H]1[C@@H]2CC[C@@]2(C)[C@H]1CC[C@]2(C)O
inactive: [1]

NC(N)=Nc1nc(CSCC/C(N)=N/S(N)(=O)=O)cs1
inactive: [2]

NCCc1ccc(O)cc1
not listed: [1] | [20]
inactive: all other assays above

Nc1ccccc1
inactive: [1]

COc1cc(OC)c(OC)cc1C=O
inactive: [1]

CNCC(O)c1ccc(O)c(O)c1 (configuration not stated)
inactive: [2]

CCC(C)(C)c1ccc(O)cc1
inactive: [1]

CC(=O)N1CCN(c2ccc(OC[C@H]3CO[C@](Cn4ccnc4)(c4ccc(Cl)cc4Cl)O3)cc2)CC1
inactive: [2]
active: [5] 11.2 µM | [6] 7.94 µM | [7] 7.08 µM | [8] 10 µM | [9] 7.94 µM | [10] 7.08 µM | [11] 11.2 µM

CC(C)N(CCC(C(N)=O)(c1ccccc1)c1ccccn1)C(C)C (configuration not stated)
active: [10] 8.91 µM
not listed: [1] | [6]
inactive: all other assays above

Clc1cccc(Cl)c1NC1=NCCN1
inactive: [2]

CN1C(=O)CCS(=O)(=O)C1c1ccc(Cl)cc1 (configuration not stated)
not listed: [1] | [3] | [10] | [12]
inactive: all other assays above

COc1ccc2cc([C@H](C)C(=O)O)ccc2c1
inactive: [2]

CC(C)(C)NCC(O)c1ccccc1Cl (configuration not stated)
active: [5] 5.62 µM | [6] 6.31 µM | [9] 12.6 µM | [10] 4.47 µM
not listed: [1] | [7] | [8] | [11] | [12] | [20]
inactive: all other assays above

CCOC(=O)CC(SP(=S)(OC)OC)C(=O)OCC (configuration not stated)
inactive: [1]

CC(NC(C)(C)C)C(=O)c1cccc(Cl)c1 (configuration not stated)
active: [6] 12.6 µM
not listed: [1] | [5] | [9] | [10] | [20]
inactive: all other assays above

CC(C)NC(C)C
inactive: [1]

NC(=O)c1cnccn1
inactive: [2]

O=c1[nH]oc2c1CCNC2
not listed: [1] | [4] | [12] | [13] | [17] | [20]
inactive: all other assays above

CC[N+](CC)(CC)CCOc1cccc(OCC[N+](CC)(CC)CC)c1OCC[N+](CC)(CC)CC
inactive: [4] | [2]

C[C@]1(O)CC[C@H]2[C@@H]3CCC4=CC(=O)CC[C@]4(C)[C@@]3(F)[C@@H](O)C[C@@]21C
inactive: [1]

CCN(Cc1ccncc1)C(=O)C(CO)c1ccccc1 (configuration not stated)
inactive: [2]

Oc1ccc(Cl)cc1
inactive: [1]

CCCCC/C=C\C/C=C\C/C=C\C/C=C\CCCC(=O)NCC(=O)O
inactive: [9] | [13] | [20] | [15] | [16] | [2] | [17] | [19]
active: [3] 28.2 µM | [5] 14.1 µM | [6] 14.1 µM | [11] 14.1 µM | [14] 3.98 µM

O=C(O)CCCCCCCC(=O)O
inactive: [2]

CC(C)c1cccc(C(C)C)c1O
not listed: [1] | [13] | [20]
inactive: all other assays above

Nc1ccccc1C(=O)O
inactive: [1]

O=C(O)CCCc1ccc(N(CCCl)CCCl)cc1
inactive: [3] | [4] | [1] | [13] | [14] | [15] | [16] | [2] | [18] | [19]
active: [10] 11.2 µM

Cc1ncsc1CCCl
inactive: [15] | [16] | [18] | [19]

C[C@]12CCC(=O)C=C1CC[C@@H]1[C@@H]2CC[C@]2(C)C(=O)CC[C@@H]12
inactive: [3] | [4] | [7] | [9] | [11] | [13] | [14] | [2] | [17]

C=C(C)[C@H]1CN[C@H](C(=O)O)[C@H]1CC(=O)O
not listed: [1] | [4] | [12] | [20]
inactive: all other assays above

O=P1(N(CCCl)CCCl)NCCCO1 (configuration not stated)
not listed: [1] | [12]
inactive: all other assays above

COc1ccc2c(c1OC)C(=O)O[C@H]2[C@@H]1c2cc3c(cc2CCN1C)OCO3
inactive: [15] | [16] | [18] | [19]

O=C(CCCN1CCC2(CC1)C(=O)NCN2c1ccccc1)c1ccc(F)cc1
inactive: [3] | [4] | [13] | [14] | [15] | [16] | [18] | [19]

COP(=S)(OC)Oc1ccc(SC)c(C)c1
inactive: [1]

CCCC(C)(COC(N)=O)COC(N)=O
inactive: [1]

CCC1(c2ccc(N)cc2)CCC(=O)NC1=O (configuration not stated)
not listed: [1] | [12]
inactive: all other assays above
